TDP1 cell noCPT – qHTS for Inhibitors of human tyrosyl-DNA phosphodiesterase 1 (TDP1): qHTS in cells in absence of CPT | DT40 Tdp1-/- hTDP1 cells, no CPT, ATP luminescence, 48 h | Potency, µM (doses to about 46.2 µM), for the others: at the highest dose activity change, negative = growth inhibition, actives largely listed as inhibitors | hit rate 15% among 420,000 | AID 686978, 2013; also: nearly all actives have a fitted effect of over 55% in size
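Seeded 400 DT40-hTDP1 cells/well (vehicle DMSO, no 20 nM CPT); pinned compounds; ≥48 hr at 37 °C; CellTiter-Glo luminescence as viability measure.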
TDP1 block – blocks human tyrosyl-DNA phosphodiesterase 1; Q9NUW8; recombinant TDP1, AlphaScreen DNA substrate cleavage; Potency, µM (top dose mostly 130 µM), for inactives: at the highest dose activity change, negative = inhibition, hits mostly inhibitors; hit rate 0.28% among 350,000; AID 485290; also: nearly all actives have a fitted effect of over 40% in size
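Recombinant E. coli-expressed Tdp1 (1 nM) preincubated with compound 15 min at RT, then 5'-biotin/3'-phosphotyrosine-FITC DNA substrate (15 nM) added for 5 min. AlphaScreen beads (10 ug/ml) added, 10 min RT; tyrosine-FITC cleavage read as signal loss.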
RORg inh – inhibitors of mouse ROR gamma transcriptional activity; hit rate 5.4% among 310,000; AID 2551; P51450; Potency, µM (highest dose often 53.6 µM), for inactives: top-dose activity change, negative = inhibition, actives largely listed as inhibitors; Drosophila S2 Gal4-RORgamma UAS-luciferase reporter, 20 h; also: nearly all actives have a fitted effect of over 60% in size
Target sequence (P51450 whole entry, looked up, the tested form may be a part): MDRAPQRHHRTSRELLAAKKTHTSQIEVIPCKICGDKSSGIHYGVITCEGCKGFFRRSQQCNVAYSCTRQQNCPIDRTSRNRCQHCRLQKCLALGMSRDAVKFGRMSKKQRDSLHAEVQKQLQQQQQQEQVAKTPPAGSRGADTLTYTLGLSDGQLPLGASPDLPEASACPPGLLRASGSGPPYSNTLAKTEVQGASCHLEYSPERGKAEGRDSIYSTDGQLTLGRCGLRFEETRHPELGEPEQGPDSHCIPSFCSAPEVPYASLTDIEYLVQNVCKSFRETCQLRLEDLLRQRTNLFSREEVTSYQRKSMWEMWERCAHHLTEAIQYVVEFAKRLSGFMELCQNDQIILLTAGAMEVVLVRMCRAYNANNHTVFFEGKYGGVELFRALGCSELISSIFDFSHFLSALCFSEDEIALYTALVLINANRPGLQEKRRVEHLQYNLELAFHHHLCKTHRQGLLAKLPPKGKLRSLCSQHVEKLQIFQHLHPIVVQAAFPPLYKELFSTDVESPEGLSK
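Luminescence from a UAS-regulated Photinus luciferase reporter in stably transfected Drosophila Schneider cells is measured; decreased signal marks ROR gamma inhibition. Fusion expression is induced by 700 uM copper sulfate for 20 hr.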
VP16 counter – counter-screen for ROR gamma inhibitors: Gal4-VP16 reporter; Drosophila S2 Gal4-VP16 UAS-luciferase, luminescence, 20 h; Potency, µM (doses to about 53.6 µM), without a hit: at the highest dose activity, negative = inhibition, actives largely listed as inhibitors; hit rate 3.5% among 310,000; AID 2546;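 also: Gal4-VP16 expression switched on by copper sulfate through the metallothionein promoter; nearly all actives have a fitted effect of over 50% in size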
TDP1 cell CPT – DT40-hTDP1 cell growth loss with CPT | chicken DT40 Tdp1-/-;hTDP1 cells + 20 nM CPT, ATP luminescence, 48 h | Potency, µM (doses to about 46.2 µM), for the others: top-dose activity change, negative = growth inhibition, usual class: inhibitors | hit rate 12% among 420,000; also: nearly all actives have a fitted effect of over 55% in size
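Chicken DT40 Tdp1-/- cells complemented with human TDP1, 400 cells/well, exposed to compounds plus 20 nM camptothecin for at least 48 h at 37 C; viability read as ATP content by CellTiter-Glo luminescence.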
Active calls of the source: *; ? = inconclusive; . = not tested or not shown; [ ] = another dose, or the depositor's remark. An excerpt weighted towards active compounds, which were near 19% of everything screened. Calls follow the shape of the dose curve; as a rule, active = well fitted curve in the direction sought with a large enough effect; inconclusive = small, poorly fitted or top-dose-only effect, or another doubt; inactive = no such curve, though single readings can be large; an effect the other way counts as inactive or inconclusive. % is scaled to controls: 0 for no effect and ±100 for the full control effect; potency is read from the fitted curve at half-maximal effect.

SMILES | TDP1 cell noCPT | TDP1 block | RORg inh | VP16 counter | TDP1 cell CPT
CCOC(=O)c1c(S(=O)(=O)N2CCCC(C(=O)NCc3ccc(Cl)cc3)C2)c(C)n(C)c1C (stereo not given) | ? | 0% | . | . | 13µM*
CC(C)OC(=O)c1sc2nc(-c3ccccc3)ccc2c1N | ? | -10% | 7.1µM* | ? | -15%
Cc1cccc(N(Cc2ccccc2)C(=O)c2ccc(S(C)(=O)=O)cc2)c1 | ? | 4% | ? | 29% | 16µM*
Cn1c(=O)oc2cc(S(=O)(=O)N3CCC(C(=O)N4CCN(c5ccc(Cl)cc5)CC4)CC3)ccc21 | 2.3µM* | 12% | . | . | 2.1µM*
[2H]c1c([2H])c([2H])c(C(=O)c2sc(N3CCCCCC3)nc2-c2ccccc2)c([2H])c1[2H] | 16µM* | -6% | -36% | 1% | ?
CCN(CC)Cc1nc2c(c(=O)[nH]1)C1(CCCCC1)Cc1ccccc1-2 | 18µM* | 4% | 11µM* | 11µM* | 21µM*
Cc1ccc(OCCC(=O)OCC(=O)Nc2ccc(N3CCOCC3)cc2)cc1 | -15% | . | . | . | -20%
CCn1c(=O)n(CC)c2cc(N3CCCC3)c(NC(=O)c3ccccc3C)cc21 | 21µM* | 8% | 20% | -7% | 16µM*
c1ccc(-c2cn3c4c(sc3n2)CCCC4)cc1 | ? | 9% | 3.5µM* | 6.3µM* | ?
CC(=O)c1cc(CN2CCN(CCc3ccccc3)C(CCO)C2)cs1 (stereo not given) | -19% | 0% | -2% | -8% | 8%
COc1ccc(-c2csc(C(O)c3cccc(OC)c3)n2)cc1 (stereo not given) | ? | . | . | . | 12µM*
CC12CCC3(CC1CCC1OC12)OCCO3 (stereo not given) | -7% | . | . | . | -27%
COC(=O)c1ccccc1NC(=O)C1CCCN(S(=O)(=O)c2ccccc2)C1 (stereo not given) | ? | 2% | -26% | 1% | ?
COc1cc(CCC(=O)OCC(=O)N(CCC#N)c2ccccc2)cc(OC)c1OC | -5% | 0% | -17% | -1% | 0%
Cc1ccc(C(=O)NC2CCCCCCC2)c(Cl)c1 | -24% | . | 7.1µM* | 8.9µM* | 0%
COc1ccc2cc(C=O)n(C)c2c1 | 3% | 0% | . | . | -4%
Cn1cnc(S(=O)(=O)N2CCC(C(=O)Nc3ccc(F)cc3F)CC2)c1 | -16% | 6% | . | . | 9%
COc1ccc(OC)c(C(=O)N2CCC(CCC(=O)NC3CC3)CC2)c1 | 16% | 2% | -5% | 0% | -14%
COc1cc(/C=C2\C=CC(=O)O2)cc(OC)c1 | -22% | . | 7% | -15% | 2%
Cc1cccc(Cn2nnc3c(=O)[nH]c(C4CCCN(C(=O)c5ccccc5Cl)C4)nc32)c1 (stereo not given) | ? | 3% | . | . | 26µM*
CCOC(=O)c1ccc(CNC(=O)Cn2nnc(-c3cccc(C)c3)n2)o1 | . | 5% | 17% | 9% | .
COC(=O)[C@@]1(Cc2ccc(F)cc2)[C@H]2c3cc(C(=O)N(C)C)n(Cc4ccc(S(C)(=O)=O)cc4)c3C[C@H]2CN1C(=O)c1ccccc1 | ? | 0% | ? | -9% | 21µM*
CS(=O)(=O)Cc1cc(Sc2ccccc2)nc(-c2ccncc2)n1 | -21% | 0% | 10% | -3% | -7%
CCCCn1nnnc1C(c1ccc(OC)cc1)N1CCN(C/C=C/c2ccccc2)CC1 (stereo not given) | 18µM* | . | . | . | ?
O=C1CS/C(=C/C(=O)c2ccccc2)N1 | -4% | 1% | ? | -27% | -12%
SMILES | TDP1 cell noCPT | TDP1 block | RORg inh | VP16 counter | TDP1 cell CPT
CC(CC(=O)Nc1ccc2c(c1)c(=O)n(C)n2-c1ccc2ccccc2c1)C(F)(F)F (stereo not given) | 2.6µM* | . | . | . | 5.2µM*
N#Cc1ccccc1 | -6% | 0% | -24% | -7% | -9%
COc1cc(C)nc(N2CCCC(C(=O)Nc3ccccc3Br)C2)n1 (stereo not given) | 15% | -5% | -1% | -3% | -4%
COc1ccccc1N1CCN(c2nc(C)cc(C)c2C#N)CC1 | -25% | 0% | . | . | -13%
Cc1cccc(NC(=S)N2CCN(c3ccccc3F)CC2)c1C | -11% | 2% | 8.9µM* | 10µM* | -10%
Cc1ccc(S(=O)(=O)N2CCC(C(=O)N3CCN(Cc4ccccc4)CC3)CC2)cc1 | ? | 3% | 10% | -14% | 21µM*
C=CCNC(=S)Nc1ccc(C)c(S(=O)(=O)N2CCCCC2)c1 | -10% | 1% | 11µM* | -1% | -24%
Cc1csc(=O)n1CCC(=O)OCc1nnc(-c2ccc([N+](=O)[O-])cc2)o1 | -18% | 3% | . | . | -29%
CCC(=O)c1cc(F)ccc1OCC(=O)N1CCN(c2ccc(F)cc2)CC1 | 21µM* | -3% | ? | -17% | 18µM*
COC(=O)c1ccccc1S(=O)(=O)NNC(=O)c1ccccc1-n1cccc1 | 4% | 1% | -29% | -1% | -3%
CCOc1ccccc1N1CCN(C2=C(NS(=O)(=O)c3cccs3)C(=O)c3ccccc3C2=O)CC1 | 26µM* | 14% | 0% | -2% | ?
N#CC(c1ccc([N+](=O)[O-])cc1)C(CC(=O)c1ccccc1)c1ccccc1 (stereo not given) | 16µM* | . | . | . | ?
O=C(CCN1C(=O)/C(=C/c2ccc(F)cc2)SC1=S)NNC(=O)c1ccncc1 | ? | 5% | -10% | -11% | ?
Cc1cc(NC(=O)Cn2c(=O)oc3cc(S(=O)(=O)N4CCCC4)ccc32)ccc1Br | 15µM* | 14% | . | . | 21µM*
CC(=O)OC(C(=O)NC1CCCCC1)c1ccc(C)cc1 (stereo not given) | 1% | 1% | -2%[10 µM] | -6% | 7%
COc1cccc(-c2cnc3c(NC=O)cc(-c4cccc(NC(C)=O)c4)cn23)c1 | 21µM* | . | . | . | 18µM*
Cc1cc([N+](=O)[O-])cc([N+](=O)[O-])c1NCC(C)C | ? | 8% | -2% | 3% | -12%
COc1cc2c(cc1OC)/C(=C/c1ccc(Br)cc1)C(=O)OC2 | 18µM* | 3% | -23% | 0% | ?
NC(=S)Cc1ccccc1Cl | -21% | -3% | 10µM* | -26% | 19%
Cc1ccc(CC(=O)N2CCC(c3nc4c(nnn4Cc4ccccc4)c(=O)[nH]3)CC2)cc1 | -18% | 3% | ? | -2% | -2%
CCSc1nc2nn(-c3ccccc3)c(=O)c-2c2n1CCCCC2 | ? | 2% | -4% | -8% | ?
COC(=O)C1=C(C(=O)OC)[C@@H]2N(C)c3ccc(OC)cc3[C@@]23C[C@@H](C(=O)OC)N(C(=O)c2cc(C)oc2C)C3=N1 | ? | 8%[12.3 µM] | . | . | 23µM*
